Reference: PubChem BioAssay (EPA / NIEHS)
Active and inactive are the calls of the source. How the source made its calls: active means hit-call score of the fitted dose curve at least 0.9, where 1 is the maximum; inactive means score below 0.9.

Legend:
Settings in all cases: mRNA level, 48 h; actives raise or lower the signal
[1] = read-out: Lipoprotein lipase (LPL), LPL (gene 4023); experiment: LTEA_HepaRG_LPL: Life Technologies and Expression Analysis (LTEA) Assay for Lipoprotein lipase (LPL) using HepaRG (AID 2283515)
Procedure, shortened: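 Differentiated human HepaRG cells in serum-free induction medium were exposed in duplicate for 48 h to eight half-log concentrations (top 100 uM) in 0.5% DMSO. LPL mRNA was quantified by TaqMan qRT-PCR, normalized to ACTB, GAPDH and POLR2A.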

[2] = read-out: MicroRNA 122 (MIR122), gene 406906; experiment: LTEA_HepaRG_MIR122: Life Technologies and Expression Analysis (LTEA) Assay for MicroRNA 122 (MIR122) using HepaRG (AID 2283516); further: the transcript read is the microRNA miR-122
Procedure, shortened: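 HepaRG plated 48 h, switched to serum-free induction medium, then treated in duplicate for 48 h (100 uM top, half-log steps, 0.5% DMSO vehicle). RNA isolated, qRT-PCR performed, concentration-response fitted both directions relative to DMSO.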

[3] = read-out: matrix metalloproteinase-10 (MMP10), MMP10 (gene 4319); experiment: LTEA_HepaRG_MMP10: Life Technologies and Expression Analysis (LTEA) Assay for matrix metalloproteinase-10 (MMP10) using HepaRG (AID 2283517)
Procedure, shortened: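 HepaRG, collagen I, ~100,000 cells/well; serum-free induction medium; 48 h exposure, duplicate, 8-pt half-log to 100 uM, 0.5% DMSO. Readout: TaqMan qRT-PCR, normalized to ACTB/GAPDH/POLR2A; bidirectional fit vs DMSO.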

MYC, MYC (gene 4609) = experiment: LTEA_HepaRG_MYC: Life Technologies and Expression Analysis (LTEA) Assay for MYC using HepaRG (AID 2283518)
Procedure, shortened: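 Differentiated HepaRG cells exposed 48 h in serum-free induction medium to 8 concentrations (top 100 uM, half-log steps; 0.5% DMSO), duplicate. MYC mRNA measured by Fluidigm qRT-PCR, normalized to ACTB, GAPDH, POLR2A; bidirectional fit versus DMSO.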

[4] = read-out: matrix metalloproteinase-3 (MMP3), MMP3 (gene 4314); experiment: LTEA_HepaRG_MMP3: Life Technologies and Expression Analysis (LTEA) Assay for matrix metalloproteinase-3 (MMP3) using HepaRG (AID 2283519)
Procedure, shortened: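 Differentiated human HepaRG cells, plated 48 h on collagen I, were exposed in duplicate for 48 h in serum-free induction medium to eight half-log concentrations up to 100 uM in 0.5% DMSO. MMP3 mRNA was quantified by TaqMan qRT-PCR, normalised to ACTB, GAPDH and POLR2A.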

[5] = read-out: Paternally Expressed 10 (PEG10), PEG10 (gene 23089); experiment: LTEA_HepaRG_PEG10: Life Technologies and Expression Analysis (LTEA) Assay for Paternally Expressed 10 (PEG10) using HepaRG (AID 2283520)
Procedure, shortened: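 HepaRG, 48 h post-plating → serum-free induction medium → 48 h chemical exposure (duplicate, 8-pt, max 100 uM, half-log, 0.5% DMSO) → lysis in RLT → TaqMan qRT-PCR for PEG10, ACTB/GAPDH/POLR2A normalisation.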

[6] = read-out: Protein phosphatase 2A (PPP2R4), PTPA (gene 5524); experiment: LTEA_HepaRG_PPP2R4: Life Technologies and Expression Analysis (LTEA) Assay for Protein phosphatase 2A (PPP2R4) using HepaRG (AID 2283522)
Procedure, shortened: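 Readout is PPP2R4 transcript level by microfluidic qRT-PCR after 48 h chemical treatment of human HepaRG liver cells. Concentrations spanned 100 uM downward in half-log steps; gain or loss of signal was fitted relative to DMSO.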

[7] = read-out: Phosphatase and tensin (PTEN), PTEN (gene 5728); experiment: LTEA_HepaRG_PTEN: Life Technologies and Expression Analysis (LTEA) Assay for Phosphatase and tensin (PTEN) using HepaRG (AID 2283523)
Procedure, shortened: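 Differentiated human HepaRG cells, plated 48 h then switched to serum-free induction medium, were exposed in duplicate for 48 h to eight half-log concentrations up to 100 uM in 0.5% DMSO. PTEN mRNA measured by TaqMan qRT-PCR, normalized to ACTB/GAPDH/POLR2A, bidirectional fit versus DMSO.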

[8] = read-out: solute carrier (SLC22A1), SLC22A1 (gene 6580); experiment: LTEA_HepaRG_SLC22A1: Life Technologies and Expression Analysis (LTEA) Assay for solute carrier (SLC22A1) using HepaRG (AID 2283524)
Procedure, shortened: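 Human HepaRG cells were plated 48 h, switched to serum-free induction medium, then exposed in duplicate for 48 h to 8-point half-log series from 100 uM in 0.5% DMSO. SLC22A1 mRNA measured by qRT-PCR, normalized to ACTB/GAPDH/POLR2A, fitted bidirectionally versus DMSO.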

[9] = read-out: Pyruvate Dehydrogenase Kinase 4 (PDK4), PDK4 (gene 5166); experiment: LTEA_HepaRG_PDK4: Life Technologies and Expression Analysis (LTEA) Assay for Pyruvate Dehydrogenase Kinase 4 (PDK4) using HepaRG (AID 2283525)
Procedure, shortened: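 Differentiated human HepaRG cells, pre-cultured 48 h, were exposed in duplicate for 48 h in serum-free induction medium to eight half-log concentrations up to 100 uM in 0.5% DMSO. PDK4 mRNA was quantified by qRT-PCR, normalized to ACTB, GAPDH and POLR2A, bidirectional fitting versus DMSO.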

[10] = read-out: NAD(P)H dehydrogenase [quinone] 1 (NQO1), NQO1 (gene 1728); experiment: LTEA_HepaRG_NQO1: Life Technologies and Expression Analysis (LTEA) Assay for NAD(P)H dehydrogenase [quinone] 1 (NQO1) using HepaRG (AID 2283526)
Procedure, shortened: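 HepaRG, 48 h post-plating → serum-free induction medium → test chemical 48 h (duplicate, 100 uM top, half-log x8, 0.5% DMSO) → RNA isolation → qRT-PCR, ACTB/GAPDH/POLR2A normalization; bidirectional curve fit vs DMSO baseline.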

[11] = read-out: Nuclear factor erythroid 2-related factor 2 (Homo sapiens) (UniProt Q16236); experiment: LTEA_HepaRG_NFE2L2: Life Technologies and Expression Analysis (LTEA) Assay for Nuclear factor erythroid 2-related factor 2 (NFE2L2) Transcription Factor using HepaRG (AID 2283527)
Procedure, shortened: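 Differentiated human HepaRG cells in serum-free induction medium were exposed for 48 h to eight concentrations (top 100 uM, half-log dilutions, 0.5% DMSO), in duplicate. NFE2L2 mRNA was quantified by TaqMan qRT-PCR, normalized to ACTB, GAPDH and POLR2A, with bidirectional fitting versus DMSO.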

[12] = read-out: succinate dehydrogenase complex iron sulfur subunit B (SDHB), SDHB (gene 6390); experiment: LTEA_HepaRG_SDHB: Life Technologies and Expression Analysis (LTEA) Assay for succinate dehydrogenase complex iron sulfur subunit B (SDHB) using HepaRG (AID 2283528)
Procedure, shortened: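 HepaRG cells (~100,000/well, plated 48 h) exposed in duplicate for 48 h in serum-free induction medium to 8-point half-log series from 100 uM in 0.5% DMSO; mRNA by qRT-PCR normalised to ACTB, GAPDH, POLR2A; bidirectional fit versus DMSO.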

[13] = read-out: Signal transducer and activator of transcription 3 (Homo sapiens) (UniProt P40763); experiment: LTEA_HepaRG_STAT3: Life Technologies and Expression Analysis (LTEA) Assay for Signal transducer and activator of transcription (STAT3) using HepaRG (AID 2283529)
Procedure, shortened: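 Differentiated human HepaRG cells in serum-free induction medium were exposed in duplicate for 48 h to eight half-log concentrations up to 100 uM in 0.5% DMSO. STAT3 mRNA was quantified by TaqMan qRT-PCR, normalized to ACTB, GAPDH and POLR2A, and fitted bidirectionally against DMSO.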

[14] = read-out: solute carrier (SLCO1B1), SLCO1B1 (gene 10599); experiment: LTEA_HepaRG_SLCO1B1: Life Technologies and Expression Analysis (LTEA) Assay for solute carrier (SLCO1B1) using HepaRG (AID 2283530)
Procedure, shortened: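 Differentiated human HepaRG cells were exposed for 48 h in serum-free induction medium to eight half-log concentrations, top 100 uM, in 0.5% DMSO. SLCO1B1 mRNA was measured by qRT-PCR, normalized to ACTB, GAPDH and POLR2A, and fitted bidirectionally against DMSO.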

[15] = read-out: sulfotransferase 2A1 (SULT2A1), SULT2A1 (gene 6822); experiment: LTEA_HepaRG_SULT2A1: Life Technologies and Expression Analysis (LTEA) Assay for sulfotransferase 2A1 (SULT2A1) using HepaRG (AID 2283531)
Procedure, shortened: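 HepaRG human liver cells, 48 h exposure in serum-free induction medium to 8 half-log concentrations topping at 100 µM (0.5% DMSO), duplicate wells. SULT2A1 mRNA measured by TaqMan qRT-PCR, normalized to ACTB/GAPDH/POLR2A; bidirectional fit against DMSO.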

[16] = read-out: Transforming Growth Factor (TGFA), TGFA (gene 7039); experiment: LTEA_HepaRG_TGFA: Life Technologies and Expression Analysis (LTEA) Assay for Transforming Growth Factor (TGFA) using HepaRG (AID 2283532)
Procedure, shortened: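 Differentiated human HepaRG cells, plated 48 h then switched to serum-free induction medium, were exposed in duplicate for 48 h to 8-point half-log series from 100 uM in 0.5% DMSO. TGFA mRNA measured by qRT-PCR, normalized to ACTB/GAPDH/POLR2A, bidirectional fit versus DMSO.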

[17] = read-out: Transforming Growth Factor (TGFB1), TGFB1 (gene 7040); experiment: LTEA_HepaRG_TGFB1: Life Technologies and Expression Analysis (LTEA) Assay for Transforming Growth Factor (TGFB1) Transporter using HepaRG (AID 2283533)
Procedure, shortened: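 Differentiated HepaRG cells exposed 48 hr in serum-free induction medium to eight half-log concentrations up to 100 uM (0.5% DMSO), duplicate; TGFB1 mRNA by TaqMan qRT-PCR normalised to ACTB, GAPDH, POLR2A; bidirectional fit against DMSO.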

TIMP1, TIMP1 (gene 7076) = experiment: LTEA_HepaRG_TIMP1: Life Technologies and Expression Analysis (LTEA) Assay for TIMP1 using HepaRG (AID 2283534)
Procedure, shortened: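 Differentiated HepaRG cells exposed 48 h in serum-free induction medium, duplicates, eight half-log concentrations from 100 uM in 0.5% DMSO. TIMP1 mRNA by qRT-PCR normalized to ACTB, GAPDH, POLR2A; bidirectional fitting against DMSO.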

[18] = read-out: Nuclear factor NF-kappa-B p105 subunit (Homo sapiens) (UniProt P19838); experiment: LTEA_HepaRG_NFKB1: Life Technologies and Expression Analysis (LTEA) Assay for Nuclear Factor Kappa B Subunit 1 (NFKB1) using HepaRG (AID 2283521);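 further: TaqMan qRT-PCR transcript normalised to ACTB GAPDH and POLR2A housekeeping genes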
Procedure, shortened: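 Differentiated human HepaRG cells in serum-free induction medium with 0.5% DMSO were exposed for 48 h to eight half-log concentrations, top 100 uM, in duplicate. NFKB1 mRNA measured by Fluidigm TaqMan qRT-PCR, normalised to ACTB, GAPDH and POLR2A; bidirectional fit versus DMSO.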

Measured: AC50

Chain of Signal transducer and activator of transcription 3 (Homo sapiens) (P40763 whole entry, looked up): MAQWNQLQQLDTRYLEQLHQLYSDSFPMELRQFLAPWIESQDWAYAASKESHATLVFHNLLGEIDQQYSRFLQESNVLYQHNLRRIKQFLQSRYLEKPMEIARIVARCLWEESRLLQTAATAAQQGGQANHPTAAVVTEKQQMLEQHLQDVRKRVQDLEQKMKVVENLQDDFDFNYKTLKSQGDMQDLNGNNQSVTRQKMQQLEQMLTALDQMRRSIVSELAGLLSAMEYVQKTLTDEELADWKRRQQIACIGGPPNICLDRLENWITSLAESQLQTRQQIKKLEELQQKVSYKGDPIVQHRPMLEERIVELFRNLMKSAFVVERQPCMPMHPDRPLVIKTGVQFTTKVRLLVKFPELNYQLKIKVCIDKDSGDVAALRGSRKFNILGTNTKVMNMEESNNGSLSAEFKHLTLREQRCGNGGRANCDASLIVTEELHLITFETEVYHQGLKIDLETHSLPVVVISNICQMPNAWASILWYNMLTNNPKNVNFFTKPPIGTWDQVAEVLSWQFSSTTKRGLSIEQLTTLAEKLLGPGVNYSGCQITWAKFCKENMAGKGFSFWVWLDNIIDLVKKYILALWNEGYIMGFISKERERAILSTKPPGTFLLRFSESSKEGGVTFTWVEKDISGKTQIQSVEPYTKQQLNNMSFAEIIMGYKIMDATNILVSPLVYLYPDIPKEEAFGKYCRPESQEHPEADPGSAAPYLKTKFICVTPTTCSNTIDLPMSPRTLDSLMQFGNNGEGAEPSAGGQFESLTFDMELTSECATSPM
Chain of Nuclear factor erythroid 2-related factor 2 (Homo sapiens) (Q16236 whole entry, looked up): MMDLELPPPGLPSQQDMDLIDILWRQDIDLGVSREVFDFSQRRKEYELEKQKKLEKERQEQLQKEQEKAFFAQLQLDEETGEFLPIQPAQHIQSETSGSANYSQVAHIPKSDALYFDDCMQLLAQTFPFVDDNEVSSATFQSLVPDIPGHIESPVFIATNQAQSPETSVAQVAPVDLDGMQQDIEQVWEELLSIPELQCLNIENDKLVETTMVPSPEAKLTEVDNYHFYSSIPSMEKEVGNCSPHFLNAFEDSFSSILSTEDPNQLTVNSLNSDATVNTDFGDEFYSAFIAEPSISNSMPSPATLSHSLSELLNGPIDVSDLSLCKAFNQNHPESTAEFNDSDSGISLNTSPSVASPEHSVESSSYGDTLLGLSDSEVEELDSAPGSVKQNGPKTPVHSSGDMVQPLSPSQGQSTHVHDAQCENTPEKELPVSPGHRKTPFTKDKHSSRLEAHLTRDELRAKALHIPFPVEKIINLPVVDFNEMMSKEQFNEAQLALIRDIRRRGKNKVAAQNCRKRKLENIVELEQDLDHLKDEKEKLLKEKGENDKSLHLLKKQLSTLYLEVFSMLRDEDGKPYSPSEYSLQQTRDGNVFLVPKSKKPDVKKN
Chain of Nuclear factor NF-kappa-B p105 subunit (Homo sapiens) (P19838 whole entry, looked up): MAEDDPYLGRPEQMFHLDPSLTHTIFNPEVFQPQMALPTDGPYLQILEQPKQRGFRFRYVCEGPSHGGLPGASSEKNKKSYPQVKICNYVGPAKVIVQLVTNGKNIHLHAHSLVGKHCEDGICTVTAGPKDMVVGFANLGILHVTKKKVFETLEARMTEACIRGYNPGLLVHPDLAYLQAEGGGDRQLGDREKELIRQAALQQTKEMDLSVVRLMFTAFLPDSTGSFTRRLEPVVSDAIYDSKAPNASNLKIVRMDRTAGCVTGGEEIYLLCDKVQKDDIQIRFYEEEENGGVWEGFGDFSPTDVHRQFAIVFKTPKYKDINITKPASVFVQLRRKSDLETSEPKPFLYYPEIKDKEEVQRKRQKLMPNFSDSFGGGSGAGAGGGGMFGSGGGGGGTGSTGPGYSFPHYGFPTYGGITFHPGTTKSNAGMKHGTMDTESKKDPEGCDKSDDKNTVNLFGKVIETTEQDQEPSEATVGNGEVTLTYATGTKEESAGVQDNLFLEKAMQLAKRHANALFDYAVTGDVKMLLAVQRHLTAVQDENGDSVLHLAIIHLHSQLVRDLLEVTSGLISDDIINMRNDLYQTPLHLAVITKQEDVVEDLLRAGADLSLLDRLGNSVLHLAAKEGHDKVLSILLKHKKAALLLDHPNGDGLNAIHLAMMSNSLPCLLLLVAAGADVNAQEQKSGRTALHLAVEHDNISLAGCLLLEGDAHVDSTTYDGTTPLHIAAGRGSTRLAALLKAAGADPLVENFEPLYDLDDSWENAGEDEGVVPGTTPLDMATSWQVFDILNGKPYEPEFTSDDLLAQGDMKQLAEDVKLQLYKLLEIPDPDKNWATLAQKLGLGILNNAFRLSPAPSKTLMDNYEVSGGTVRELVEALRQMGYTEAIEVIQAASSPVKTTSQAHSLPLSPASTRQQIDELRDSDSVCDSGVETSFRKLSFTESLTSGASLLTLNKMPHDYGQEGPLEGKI

Cc1oc2c(NC(=O)c3c(Cl)cccc3Cl)cccc2c1C(C)(C)O
inactive: [4] | [6] | [7] | [10] | [12] | [13] | [16] | TIMP1, TIMP1 (gene 7076)
active: [1] 14 µM | [2] 38.6 µM | [3] 70.8 µM | MYC, MYC (gene 4609) 50 µM | [5] 3.27 µM | [8] 50 µM | [9] 14.9 µM | [11] 79 µM | [14] 54 µM | [15] 68.1 µM | [17] 50 µM

CN(C)c1ccc(C(=C2C=CC(=[N+](C)C)C=C2)c2ccc(N(C)C)cc2)cc1
active: [1] 36 µM | [2] 6.78 µM | [3] 8.54 µM | MYC, MYC (gene 4609) 12 µM | [4] 9.34 µM | [5] 6.63 µM | [6] 12.9 µM | [7] 26.1 µM | [8] 3.62 µM | [9] 32.4 µM | [10] 5 µM | [11] 12.7 µM | [12] 11.1 µM | [13] 39.3 µM | [14] 4.64 µM | [17] 68.7 µM | TIMP1, TIMP1 (gene 7076) 74.2 µM
inactive: [16]

CCCCCCCCCC(=O)O
not listed: [15]
inactive: all other assays above
